Assay outcomes deposited in PubChem BioAssay by National Center for Advancing Translational Sciences (NCATS).
Most compounds without a hit are left out; they make up all but 17% or so of the library.
DT40 TDP1 CPT = qHTS for Inhibitors of human tyrosyl-DNA phosphodiesterase 1 (TDP1): qHTS in cells in presence of CPT; chicken DT40 Tdp1-/-;hTDP1 cells + 20 nM CPT, ATP luminescence, 48 h; Potency, µM (doses to about 46.2 µM), inactives show at the top dose activity change, negative = growth inhibition, most hits filed as inhibitors; hit rate 12% among 420,000; AID 686979, 2013; note: % is set by controls: 0 for no effect and ±100 for the full control effect; nearly all actives have a fitted effect of over 55% in size
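Chicken DT40 Tdp1-/- cells complemented with human TDP1, 400 cells/well, exposed to compounds plus 20 nM camptothecin for at least 48 h at 37 C; viability read as ATP content by CellTiter-Glo luminescence.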
HepG2 viability = qHTS for Inhibitors of TGF-b: Cytotox Counterscreen. AID 588856, 2011. Potency, µM (titrated, usually from 46.1 µM), for inactives: at the top dose activity change, negative = cytotoxicity, hits mostly cytotoxic. hit rate 0.76% among 410,000. HepG2 CAGA-GFP viability, ATP luminescence, 18 h
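CellTiter-Glo luminescence gave cytotoxicity after 18 hours at 37 degrees C. The cells were HepG2 CAGA-GFP in 1% FBS DMEM, stimulated with 500 pg/mL TGF-beta after compound addition. %Activity was normalised to no-cell wells (complete cell-killing) and DMSO (no toxicity), and curves were fitted and classified.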
TGFb SMAD3 inh = qHTS for Inhibitors of TGF-b; HepG2 CAGA-GFP TGF-b/SMAD3 reporter, GFP fluorescence, 18 h; TGF-beta stimulated, 500 pg/mL final; Potency, µM (doses to about 46.1 µM), for inactives: at the highest dose activity, negative = inhibition, hits mostly inhibitors; hit rate 1.2% among 410,000; AID 588855, 2011; note: % is set by controls: 0 for no effect and ±100 for the full control effect; nearly all actives have a fitted effect of over 65% in size
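Read-out: total well GFP (ex488/em500-530) summed from mean per-cell fluorescence. Cells: HEPG2 CAGA-GFP, 1% FBS DMEM, 18 h at 37 degrees C with 500 pg/mL final TGF-beta. Unstimulated wells served as the full-inhibition control; stimulated DMSO wells = 0%.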
HT1080NT lethal = qHTS for induction of synthetic lethality in tumor cells producing 2HG: qHTS for the HT-1080-NT fibrosarcoma cell line. HT-1080-NT fibrosarcoma viability, CellTiter-Glo ATP luminescence, 48 h. Potency, µM (top dose mostly 46.1 µM), inactives show at the top dose activity, negative = less viability, most hits filed as cytotoxic. hit rate 1.6% among 360,000. AID 686970, 2013;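 note: NT is the 2HG producing partner of a matched IDH1 knockdown line; 0% = DMSO-treated cells and -100% = media-only wells without cells; nearly all actives have a fitted effect of over 55% in size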
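HT-1080-NT; 750 cells/well; 5% FBS RPMI; 48 h compound, 37 degrees C; CellTiter-Glo luminescence; curve fitting and curve-class assignment.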
HT1080 IDH1KD tx = qHTS for induction of synthetic lethality in tumor cells producing 2HG: qHTS for the HT-1080-IDH1KD cell line. HT-1080 IDH1 knockdown viability, ATP luminescence, 48 h. Potency, µM (titrated, usually from 46.1 µM), inactives show top-dose activity, negative = toxicity, most hits filed as cytotoxic. hit rate 2% among 360,000. AID 686971, 2013;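 note: 0% = DMSO wells and -100% = cell-free medium wells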
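Luminescent ATP read-out (CellTiter-Glo, 10 min at room temperature) after 48 h compound exposure at 37 °C gave viability of IDH1-knockdown HT-1080 cells. Activity was normalised to DMSO and cell-free wells, then fitted as concentration-response curves.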
DT40 TDP1 no CPT = qHTS for Inhibitors of human tyrosyl-DNA phosphodiesterase 1 (TDP1): qHTS in cells in absence of CPT; hit rate 15% among 420,000; DT40 Tdp1-/- hTDP1 cells, no CPT, ATP luminescence, 48 h; Potency, µM (top dose mostly 46.2 µM), inactives show top-dose activity change, negative = growth inhibition, most hits filed as inhibitors; note: % is set by controls: 0 for no effect and ±100 for the full control effect; nearly all actives have a fitted effect of over 55% in size
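Chicken DT40 Tdp1-/- cells complemented with human TDP1, screened without camptothecin (DMSO vehicle only), 400 cells/well. Compounds pin-transferred, cells incubated at 37 °C for at least 48 hr. Growth read as ATP-dependent luminescence (CellTiter-Glo, 30 min at RT).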
* = called active by the depositor; ? = inconclusive; · = no result given; [ ] = dose if it differs, or a comment. Calls come from the whole dose curve; as a rule, active = well fitted curve in the direction sought with a large enough effect; inconclusive = small, poorly fitted or top-dose-only effect, or another doubt; inactive = no such curve, though single readings can be large; an effect the other way counts as inactive or inconclusive. Potency is the fitted concentration of half-maximal effect.

SMILES | DT40 TDP1 CPT | HepG2 viability | TGFb SMAD3 inh | HT1080NT lethal | HT1080 IDH1KD tx | DT40 TDP1 no CPT
CCOc1ccc(NC(=O)c2oc3ccccc3c2NC(=O)C2CCCCC2)cc1 | -16.2% | -3.7% | ? | · | · | ?
CCOc1ncccc1C(=O)Nc1ccc2nc(C)sc2c1 | ? | -12.8% | -10.2% | ? | -27.1% | 18.4µM*
CCOC(=O)C1CCCN(C(=O)c2ccccc2)CC1 (centres undefined) | -5.0% | 6.2% | -33.1% | -0.8% | 1.2% | 9.2%
Cc1cccc(NC(=O)c2c(C)cc(C)nc2SCC(=O)Nc2c(C)cc(C)cc2C)c1 | ? | 1.5% | 10.3% | · | · | ?
CC(C)n1ncc2c(C(=O)Nc3cccc(C#N)c3)cc(C3CC3)nc21 | ? | -32.3% | ? | -23.8% | ? | ?
COc1cccc(N2CCN(c3ncnc4c3[nH]c3ccc(F)cc34)CC2C)c1 (centres undefined) | 1.64µM* | -69.9% | ? | 6.51µM* | 7.31µM* | 1.64µM*
Cc1ccc(S[C@@H](CCN2CC[C@H](NC(=O)OCc3ccccc3)CCC2=O)c2ccccc2)cc1 | 23.1µM* | -2.3% | 10µM* | -20.2% | -4.1% | 11.2µM*
CCOC(=O)CSc1nsc(SCC(=O)OCC)c1C#N | -9.9% | -1.4% | 1.1% | 4.2% | -0.4% | -10.4%
CN(C)c1ccc(-c2ccnc3c2CC(C)(C(=O)NCc2ccco2)O3)cc1 (centres undefined) | 4.11µM* | -17.1% | -23.1% | ? | ? | 6.51µM*
CC1(C)C=Cc2c(cc3occ(-c4ccc5c(c4)OCO5)c(=O)c3c2O)O1 | -0.4% | · | · | · | · | -0.7%
CN(C)c1ccc(/C=C/c2nc3ccccc3c(=O)[nH]2)cc1 | 20.6µM* | -6.3% | 7.8% | -23.4% | ? | 10.3µM*
Cc1cccc(CC(=O)N2CC(=O)Nc3ccc(Br)cc3C2c2ccc(F)cc2)c1 (centres undefined) | ? | -21.7% | ? | · | · | ?
COc1ccc(Cl)cc1NC(=O)CCCn1c(C)c2cnn(-c3ccccc3)c(=O)c2c1C | 23.1µM* | -14.6% | ? | · | · | ?
CCN(CC)S(=O)(=O)c1cccc(S(=O)(=O)c2cccc(S(=O)(=O)N(CC)CC)c2)c1 | 20.6µM* | -34.7% | -21.4% | -0.5%[9.24 µM] | ? | 18.4µM*
COc1ccc2nc(C)cc(SCC(=O)N/N=C/c3cccc4ccccc34)c2c1 | 7.08µM* | -12.0% | -1.1% | 11.2µM* | 6.31µM* | 12.6µM*
COc1cc(C2c3cc4c(cc3OC(C)(N3CCCC3)C2C)OCO4)cc(OC)c1OC (centres undefined) | 1.16µM* | -3.3% | -14.7% | ? | ? | 1.16µM*
Cn1cnc([N+](=O)[O-])c1S(=O)(=O)c1cccc(Cl)c1 | 1.84µM* | -107.1% | ? | ? | ? | 2.31µM*
CN(C)c1ccc(/C=C/c2ccnc3ccccc23)cc1C=O | 15.8µM* | -18.1% | ? | · | · | 10µM*
